# Assay results from PubChem BioAssay (NCATS).
# Several values for one entry are separate records, joined by “and”; a condition that tells them apart may be missing. Equal values may be shown once. Records with an inconclusive call do not appear. The source holds several records for some structures; these can differ, active in one and inactive in another. Unmarked numbers belong to inactive results. Activity calls are given as the source filed them. Calls follow the shape of the dose curve; as a rule, active = well fitted inhibition curve with a large enough effect; inconclusive = small, poorly fitted or top-dose-only effect; inactive = flat fitted curve, though single readings scatter.
# System: HEK293
# Test: Cytotoxic Profiling of Annotated Libraries Using Quantitative High-Throughput Screening (AID 1296008); also: nearly all actives have a fitted effect of over 60% in size
# Conditions: Five cell lines viability, CellTiter-Glo ATP luminescence, 48-72 h; max response: hits give low values
# From the text: Cell-based phenotypic screening is a commonly used approach to discover biological pathways, novel drug targets, chemical probes and high-quality hit-to-lead molecules. Many hits identified from high-throughput screening campaign are ruled out through a series of follow-up potency, selectivity/specificity, and cytotoxicity assays. Prioritization of molecules with little or no cytotoxicity for a more in-depth downstream evaluation influence the future direction of projects, so cytotoxicity profiling of the screening libraries at early stage is essential for increasing the likelihood of candidate success. […] For the annotated library, we also examined the primary targets and mechanistic pathways regularly associated with cell death. To our knowledge, this is the first study to use high-throughput screening to profile large libraries for cytotoxicity assessment in both normal and cancer cell lines. In summary, the results generated here constitutes a valuable resource for the scientific community and provides insight on identifying cytotoxic compounds with particular mechanisms of action, and prioritizing compounds with suitable cytotoxicity profile for further evaluation.
# A pintool (Kalypsys) was used to transfer 23 nL of compound solution to the 1536-well assay plates. After 48 or 72 hr incubation at 37 degree Celsius, 5% CO2 and 95% humidity, 2.5 uL of CellTiter-Glo (Promega) was dispensed into each well using a dispenser (Aspect Automation, St. Paul, MN) with solenoid valves (Lee Valves, Westbrook CT). Plates were left at room temperature for 10 min before imaging the ATP-coupled luminescence using a ViewLux microplate imager (PerkinElmer, Waltham, MA).
# % is scaled to controls: 0 for no effect and ±100 for the full control effect; potency is read from the fitted curve at half-maximal effect.
SMILES,Potency,max response,outcome
CC[C@@H]1[C@@H](C)O[C@@](O)([C@@H](C)[C@H](O)[C@H](C)[C@H]2OC(=O)C=CC=C[C@@H](C)[C@@H]([C@@H](C)[C@@H](O)[C@H](C)[C@@]3(O)C[C@H](O[C@H]4C[C@H](O)[C@H](O)[C@H](C)O4)[C@H](CC)[C@@H](C)O3)OC(=O)C=CC=C[C@@H]2C)C[C@H]1O[C@H]1C[C@H](O)[C@H](O)[C@H](C)O1,1.18 µM (active),,
CSCC[C@@H](NC(=O)[C@@H](Cc1ccccc1)NC(=O)CNC(=O)CNC(=O)[C@@H](N)Cc1ccc(O)cc1)C(=O)O,,3.52%,
CC(C)(C)c1cc(C=C(C#N)C#N)cc(Br)c1O,,-8.76%,
C1=C2CCCN[C@H]2[C@@H]2C[C@H]1[C@@H]1CCCCN1C2,,0.094%,
COC(=O)c1cncn1C(C)c1ccccc1 (stereo not given),,-16.1%,
CC(Cc1ccc(O)cc1)NCC(O)c1cc(O)cc(O)c1 (stereo not given),,-1.83%,
CN[C@@H](C)[C@H](O)c1ccccc1,,,inactive
CCNC(=O)C[C@@H]1N=C(c2ccc(Cl)cc2)c2cc(OC)ccc2-n2c(C)nnc21,5.17 µM (active),,
N#C[C@H](O[C@@H]1O[C@H](CO[C@@H]2O[C@H](CO)[C@H](O)[C@H](O)[C@H]2O)[C@H](O)[C@H](O)[C@H]1O)c1ccccc1,23.5 µM (active),,
O=[N+]([O-])/N=C1\NCCN1Cc1ccc(Cl)nc1,,,inactive
O=C1C=CC[C@@H]2[C@H]3CCCN4CCC[C@@H](CN12)[C@@H]34,,,inactive
CN(C)[C@@H]1C(=O)C(C(N)=O)=C(O)[C@@]2(O)C(=O)C3=C(O)c4c(O)cccc4[C@@](C)(O)[C@H]3[C@H](O)[C@@H]12,,,inactive
CC(=O)[O][Hg][c]1ccccc1,0.376 µM (active),,
COc1nn(CSP(=S)(OC)OC)c(=O)s1,21.7 µM (active),,
O=C(N[C@H]1CN2CCC1CC2)c1ccc(Cl)cc1,,-12.5%,inactive
Cc1c(C(=O)c2cccc3ccccc23)c2cccc3c2n1[C@H](CN1CCOCC1)CO3,18.7 µM (active),,
O=C1C(I)=CC(=C(c2cc(I)c(O)c(I)c2)c2ccccc2C(=O)O)C=C1I,,-13.3%,
Fc1cc(Br)ccc1CBr,,-1.72%,

SMILES,Potency,max response,outcome
O=S(=O)(F)Cc1ccccc1,,,inactive
COc1cc([C@@H]2c3cc4c(cc3[C@@H](O)C3COC(=O)C32)OCO4)cc(OC)c1O (stereo not given in full),0.0372 µM (active),,
CC(C)(C)NC[C@H](O)c1ccc(O)cc1Cl,,-9.08%,
CC[C@@H](C(N)=O)N1CCCC1=O,,,inactive
O=C(O)CNC(=O)c1c(O)c2ccccc2n(Cc2ccccc2)c1=O,,1.22%,inactive
CC1=C(O)C(=O)C=C2C1=CC=C1[C@@]2(C)CC[C@@]2(C)[C@@H]3C[C@](C)(C(=O)O)CC[C@]3(C)CC[C@]12C,1.48 µM (active),,
C=CCC1=C(C)C(OC(=O)C2C(C=C(C)C)C2(C)C)CC1=O (stereo not given),19.3 µM (active),,
CCN1CCN(C(=O)Cc2ccc(Nc3ncc(F)c(Nc4ccc(C(=O)Nc5ccccc5Cl)cc4)n3)cc2)CC1,3.72 µM (active) and 2.59 µM (active),,
O=C(O)C(Cl)Cl,,,inactive
CC(C)(C)[C@]1(O)C[C@@H]2OC(=O)C[C@@]23C(=O)O[C@@H]2OC(=O)[C@H](O)C213 (stereo not given in full),,,inactive
OCCCBr,,,inactive
CS(=O)(=O)c1ccc(C(=O)C2C(=O)CCCC2=O)c([N+](=O)[O-])c1,,-9.25%,
S=C(SSC(=S)N1CCCCC1)N1CCCCC1,0.944 µM (active),,
COc1ccc(N(C(=O)Oc2c(C)cccc2C)c2ccnc(Nc3ccc(N4CCN(C)CC4)cc3)n2)c(OC)c1,,1.61% and -25.7%,
Oc1ccc2c3c1O[C@H]1[C@@H](O)C=C[C@H]4[C@@H](C2)NCC[C@@]341,,-17.4%,
C=CC(=O)NCNC(=O)C=C,,,inactive
C[C@@H]1[C@H](O)[C@@H](C)C=CC=CCCC=CC=CC=CC=C[C@H](O[C@H]2O[C@@H](C)[C@H](O)[C@@H](N)[C@@H]2O)CC2O[C@](O)(C[C@@H](O)[C@H](O)CC[C@@H](O)C[C@@H](O)C[C@@H](O)CC(=O)O[C@H]1C)C[C@H](O)[C@H]2C(=O)O,,2.42%,
CCNC(=O)CC1N=C(c2ccc(Cl)cc2)c2cc(OC)ccc2-n2c(C)nnc21 (stereo not given),6.51 µM (active),-10.4%,inactive
